B1: ENSMUSG00000043670.217|Diras1|25:29;58:70;94:99;102:106;111:115;225:229 (ssRNA)
RNA: GGGAGUUCUACAGUCCGACGAUCGCUUCGAUAUCCGCAUGCUAGGAUGGGGUGUUCUUGCACCACUUACACAUCUUAGUGAGACCACAGUGUAAGUGGCCCACACACACACACGGGGGGGGCACCUAGACAUUGUGCACACACUCAUACGCUCACACAUUUCAGGGGUGGGUGACACAGGCCUGUCUGAUGAGCACCAGGUCUGUUCCAGGCUGUGGCAAGCUGGCUCCUGGCUCAGAAGUGACAAAGCUGCAGUACAGAGGCCUCACACACAGGUCAUCACCUCACAGUGGCUACAGACCAGCUCUUGCGGUCGCACUAGUGUGGAAUUCUCGGGUGUCAAGG
B2: ENSMUSG00000042529.423|Kcnj12|7:11;23:33;56:61;218:222 (ssRNA)
RNA: GGGAGUUCUACAGUCCGACGAUCGCUUCGAUAUCCGCAUGCUAGUGAGGCACACGAGGUCCCAGGCACACACAUACUGAAUGUCAGUGGCUUGGGUGCACACACGAGAGAGAGAGAGAGAGAGAGAGAGAGAGAGAGAGAGAGAGAGAGAGAGAGCUGCACAGGAUGAAGCAGCUGCCCUGAGCCCAUCUGGUGCUGUGCACCUGGUCCUUGUCCAGCCGAGGGCCUGGGGGCAGAAGAACACACCAUAGGGAGGCCCUUCAUACGGUGUCUGCCCUAUGUGAGGUCAUAGAAUGUUAAAUCUCUCUUGCGGUCGCACUAGUGUGGAAUUCUCGGGUGUCAAGG
B3: ENSMUSG00000042529.424|Kcnj12|1:5;17:27;50:55;212:216 (ssRNA)
RNA: GGGAGUUCUACAGUCCGACGAUCGCUUCGAUAUCCGCAUGCUACACACGAGGUCCCAGGCACACACAUACUGAAUGUCAGUGGCUUGGGUGCACACACGAGAGAGAGAGAGAGAGAGAGAGAGAGAGAGAGAGAGAGAGAGAGAGAGAGCUGCACAGGAUGAAGCAGCUGCCCUGAGCCCAUCUGGUGCUGUGCACCUGGUCCUUGUCCAGCCGAGGGCCUGGGGGCAGAAGAACACACCAUAGGGAGGCCCUUCAUACGGUGUCUGCCCUAUGUGAGGUCAUAGAAUGUUAAAUCUAUUUUACUCUUGCGGUCGCACUAGUGUGGAAUUCUCGGGUGUCAAGG
B4: ENSMUSG00000042529.420|Kcnj12|1:11;16:21;25:29;41:51;74:79;236:240 (ssRNA)
RNA: GGGAGUUCUACAGUCCGACGAUCGCUUCGAUAUCCGCAUGCUACACACACACACAACAACACACAGGCACACGAGGUCCCAGGCACACACAUACUGAAUGUCAGUGGCUUGGGUGCACACACGAGAGAGAGAGAGAGAGAGAGAGAGAGAGAGAGAGAGAGAGAGAGAGAGAGCUGCACAGGAUGAAGCAGCUGCCCUGAGCCCAUCUGGUGCUGUGCACCUGGUCCUUGUCCAGCCGAGGGCCUGGGGGCAGAAGAACACACCAUAGGGAGGCCCUUCAUACGGUGUCUGCCCUAUGUGAGGCUCUUGCGGUCGCACUAGUGUGGAAUUCUCGGGUGUCAAGG
B5: ENSMUSG00000042529.425|Kcnj12|11:21;44:49;206:210 (ssRNA)
RNA: GGGAGUUCUACAGUCCGACGAUCGCUUCGAUAUCCGCAUGCUAAGGUCCCAGGCACACACAUACUGAAUGUCAGUGGCUUGGGUGCACACACGAGAGAGAGAGAGAGAGAGAGAGAGAGAGAGAGAGAGAGAGAGAGAGAGAGCUGCACAGGAUGAAGCAGCUGCCCUGAGCCCAUCUGGUGCUGUGCACCUGGUCCUUGUCCAGCCGAGGGCCUGGGGGCAGAAGAACACACCAUAGGGAGGCCCUUCAUACGGUGUCUGCCCUAUGUGAGGUCAUAGAAUGUUAAAUCUAUUUUAAACGGUCUCUUGCGGUCGCACUAGUGUGGAAUUCUCGGGUGUCAAGG
B6: ENSMUSG00000042529.422|Kcnj12|4:9;13:17;29:39;62:67;224:228 (ssRNA)
RNA: GGGAGUUCUACAGUCCGACGAUCGCUUCGAUAUCCGCAUGCUAACAACACACAGGCACACGAGGUCCCAGGCACACACAUACUGAAUGUCAGUGGCUUGGGUGCACACACGAGAGAGAGAGAGAGAGAGAGAGAGAGAGAGAGAGAGAGAGAGAGAGAGAGCUGCACAGGAUGAAGCAGCUGCCCUGAGCCCAUCUGGUGCUGUGCACCUGGUCCUUGUCCAGCCGAGGGCCUGGGGGCAGAAGAACACACCAUAGGGAGGCCCUUCAUACGGUGUCUGCCCUAUGUGAGGUCAUAGAAUGUUCUCUUGCGGUCGCACUAGUGUGGAAUUCUCGGGUGUCAAGG
B7: ENSMUSG00000042529.427|Kcnj12|1:9;32:37;194:198 (ssRNA)
RNA: GGGAGUUCUACAGUCCGACGAUCGCUUCGAUAUCCGCAUGCUACACACAUACUGAAUGUCAGUGGCUUGGGUGCACACACGAGAGAGAGAGAGAGAGAGAGAGAGAGAGAGAGAGAGAGAGAGAGAGAGAGCUGCACAGGAUGAAGCAGCUGCCCUGAGCCCAUCUGGUGCUGUGCACCUGGUCCUUGUCCAGCCGAGGGCCUGGGGGCAGAAGAACACACCAUAGGGAGGCCCUUCAUACGGUGUCUGCCCUAUGUGAGGUCAUAGAAUGUUAAAUCUAUUUUAAACGGUGAAACUGGAGAACUCUUGCGGUCGCACUAGUGUGGAAUUCUCGGGUGUCAAGG
B8: ENSMUSG00000042529.426|Kcnj12|5:15;38:43;200:204 (ssRNA)
RNA: GGGAGUUCUACAGUCCGACGAUCGCUUCGAUAUCCGCAUGCUACAGGCACACACAUACUGAAUGUCAGUGGCUUGGGUGCACACACGAGAGAGAGAGAGAGAGAGAGAGAGAGAGAGAGAGAGAGAGAGAGAGAGAGCUGCACAGGAUGAAGCAGCUGCCCUGAGCCCAUCUGGUGCUGUGCACCUGGUCCUUGUCCAGCCGAGGGCCUGGGGGCAGAAGAACACACCAUAGGGAGGCCCUUCAUACGGUGUCUGCCCUAUGUGAGGUCAUAGAAUGUUAAAUCUAUUUUAAACGGUGAAACUCUCUUGCGGUCGCACUAGUGUGGAAUUCUCGGGUGUCAAGG
B9: ENSMUSG00000042529.421|Kcnj12|1:5;10:15;19:23;35:45;68:73;230:234 (ssRNA)
RNA: GGGAGUUCUACAGUCCGACGAUCGCUUCGAUAUCCGCAUGCUACACACAACAACACACAGGCACACGAGGUCCCAGGCACACACAUACUGAAUGUCAGUGGCUUGGGUGCACACACGAGAGAGAGAGAGAGAGAGAGAGAGAGAGAGAGAGAGAGAGAGAGAGAGAGCUGCACAGGAUGAAGCAGCUGCCCUGAGCCCAUCUGGUGCUGUGCACCUGGUCCUUGUCCAGCCGAGGGCCUGGGGGCAGAAGAACACACCAUAGGGAGGCCCUUCAUACGGUGUCUGCCCUAUGUGAGGUCAUAGCUCUUGCGGUCGCACUAGUGUGGAAUUCUCGGGUGUCAAGG
B10: ENSMUSG00000042529.419|Kcnj12|1:17;22:27;31:35;47:57;80:85;242:246 (ssRNA)
RNA: GGGAGUUCUACAGUCCGACGAUCGCUUCGAUAUCCGCAUGCUACACACACACACACACACAACAACACACAGGCACACGAGGUCCCAGGCACACACAUACUGAAUGUCAGUGGCUUGGGUGCACACACGAGAGAGAGAGAGAGAGAGAGAGAGAGAGAGAGAGAGAGAGAGAGAGAGAGCUGCACAGGAUGAAGCAGCUGCCCUGAGCCCAUCUGGUGCUGUGCACCUGGUCCUUGUCCAGCCGAGGGCCUGGGGGCAGAAGAACACACCAUAGGGAGGCCCUUCAUACGGUGUCUGCCCUAUCUCUUGCGGUCGCACUAGUGUGGAAUUCUCGGGUGUCAAGG

In all, about 9,900 sequences were measured (“r (bound/input frequency ratio)”: median about 0.7, highest 2% from about 6.5 on). Only a selection was taken, and the highest values are over-represented in it overall.

The source of these data is article PMC12864922, “TDP-43 directly inhibits mRNA accumulation in neurites through modulation of mRNA stability”.

Chain of TDP-43 (Q13148 whole entry): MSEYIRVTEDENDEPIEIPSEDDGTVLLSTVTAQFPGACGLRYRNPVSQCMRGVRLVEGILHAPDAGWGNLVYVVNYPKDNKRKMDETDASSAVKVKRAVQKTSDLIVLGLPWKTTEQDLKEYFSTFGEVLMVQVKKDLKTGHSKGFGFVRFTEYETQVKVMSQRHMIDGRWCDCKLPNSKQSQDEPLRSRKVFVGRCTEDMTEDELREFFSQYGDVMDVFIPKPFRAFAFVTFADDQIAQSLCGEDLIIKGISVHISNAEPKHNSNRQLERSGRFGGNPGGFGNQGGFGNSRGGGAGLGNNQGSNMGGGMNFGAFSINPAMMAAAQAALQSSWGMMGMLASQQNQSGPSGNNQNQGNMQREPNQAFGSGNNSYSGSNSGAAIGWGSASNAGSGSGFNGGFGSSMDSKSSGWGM

This assay addresses TDP-43 (Homo sapiens, UniProt Q13148 1-414). Description: RNA Bind-n-Seq with designed 260-mer pool; 25 mM Tris-HCl, 150 mM KCl, 3 mM MgCl2, BSA (printed 500 mg/mL), 20 units/mL SUPERase IN; pH not stated; 500 nM RNA pool, 1 h, 4 C; TDP-43 5, 50, 500 nM; high values mean tight binding. The conditions noted are these: protein: recombinant; tags: SBP (GST cleaved off with PreScission; pGEX-GST-SBP). An outline of the steps:
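An in vitro-transcribed pool of 260-nt 3′ UTR oligos (500 nM) was incubated for 1 h at 4 °C with recombinant SBP-tagged TDP-43 at 5, 50 or 500 nM held on streptavidin beads. The buffer contained 25 mM Tris-HCl, 150 mM KCl, 3 mM MgCl2, BSA and SUPERase IN. Biotin-eluted bound RNA was sequenced, and binding, R, is each oligo's normalized read abundance in the bound sample over that in input.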
On to B1, for which the binding signal was 0.883 R (bound/input frequency ratio).
Next, B2: 7.58 R (bound/input frequency ratio).
For the molecule B3, the binding signal is 6.55 R (bound/input frequency ratio).
Turning to B4, the binding signal is 4.97 R (bound/input frequency ratio).
For the molecule B5, the binding signal was 6.2 R (bound/input frequency ratio).
Next, B6: 6.32 R (bound/input frequency ratio); B7: 5.49 R (bound/input frequency ratio).
For B8, the binding signal was 5.67 R (bound/input frequency ratio).
B9: the binding signal was 7.21 R (bound/input frequency ratio).
For the molecule B10, the binding signal is 6.45 R (bound/input frequency ratio).
